High-throughput results from PubChem.
PfHsp40 yeast: rescue of yeast from PfHsp40 toxicity, primary screen, S. cerevisiae, ATP luminescence. growth rescue, % at 12.5 µM. S. cerevisiae expressing PfHsp40, growth rescue. 0.68% of 340,000 active; in the data active = growth rescue above about 28%, passing the limit was not always enough; inconclusive = no clear call, values can overlap the other calls;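 note: yeast W303a lacking pdr1 and pdr3 grown in galactose medium; growth measured after three days at 30 °C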
FadD28 binding: inhibitors of FadD28 bisubstrate probe binding, primary screen, biochemical, fluorescence polarization, single point | Mycobacterium tuberculosis FadD28 fatty-acid-AMP ligase | inhibition, % at 12.5 µM | 0.22% of 360,000 active; in the data active = inhibition above about 8.5%, passing the limit was not always enough; inconclusive = no clear call, values can overlap the other calls
Yp Topo-I inh: Yersinia pestis topoisomerase I inhibitors, primary screen, biochemical, cleavage product accumulation, plate reader, single point | Y. pestis Topo-I cleavage product accumulation | AID 504884, 2011 | activity, % at 10 µM | DNA topoisomerase I (Yersinia pestis CO92) | 0.064% of 360,000 active; in the data active = activity above about 50%, passing the limit was not always enough; inconclusive = no clear call, values can overlap the other calls
BioA inh: M. tuberculosis BioA enzyme inhibitors, primary screen, biochemical, plate reader, single point, HTS; 7,8-diaminopelargonic acid synthase BioA (Mycobacterium tuberculosis); purified M. tuberculosis BioA enzyme; inhibition, % at 9.99 µM; 0.096% of 360,000 active; AID 602481, 2012; in the data active = inhibition above about 40%; inconclusive = no clear call, values can overlap the other calls
PrP UTR inh: inhibition of PrP 5' UTR reporter expression; cell-based PrP 5' UTR mRNA reporter, plate reader; 0.35% of 340,000 active; AID 488862, 2010; inhibition, % (no concentration beside the values); in the data active = inhibition above about 52%; note: 0 = median of the neutral control wells
PrP 5UTR single: prion 5' UTR mRNA inhibition, cherry-pick retest; shares compounds with PrP UTR inh; cell-based prion protein 5' UTR reporter, plate reader; inhibition, % at 2.5 µM; 48% of 1,100 active; AID 504592, 2011; in the data active = inhibition above about 54%; inconclusive = no clear call, values can overlap the other calls
Starred values were filed as active, the others as inactive; ? = inconclusive; / = not tested or not shown; ! = not active in a repeat. Shown are actives, neighbours in structure and some others; about 1.1% of the full set was active somewhere.

SMILES | PfHsp40 yeast | FadD28 binding | Yp Topo-I inh | BioA inh | PrP UTR inh | PrP 5UTR single
CN1CCN(CC(=O)Nc2cccc(S(=O)(=O)N(C)c3ccccc3)c2)CC1 | -1 | / | 1 | 0 | 91* | 0
O=C(NC1CCC1)[C@H]1[C@H](CO)[C@H]2Cn3c(ccc(-c4ccccc4)c3=O)[C@H]2N1CCc1ccccc1 | / | / | / | 22 | / | /
O=C(c1ccccc1F)N1CC[C@@H]2[C@H](CO)Nc3ccc(-c4cccc(F)c4)cc3[C@@H]21 | / | / | / | 6 | / | /
COC(=O)Cc1[nH]n(-c2ccccc2)c(=O)c1C(C)=Nc1ccccc1 | 1 | 0 | -5 | 3 | -30 | /
COCc1nnc(NS(=O)(=O)c2ccc(OC)cc2)s1 | 0 | 0 | 4 | -1 | 62* | -22
C[C@@H]1CN([C@@H](C)CO)C(=O)c2cccc(NS(=O)(=O)c3ccc(Cl)cc3)c2O[C@@H]1CN(C)S(=O)(=O)c1ccc(Cl)cc1 | / | / | / | -2 | / | /
Cc1ccc(S(=O)(=O)c2cnc3cc(C)nn3c2N)cc1 | 32* | -2 | -2 | / | -2 | /
COc1ccccc1-[n+]1c(C)cc(/C=C2\Sc3ccccc3N2C)cc1C | -1 | -5 | 3 | 29 | 70* | 28
COc1ccc(N=N/C(=C\O)C(=O)c2cccs2)cc1 | 478* | 1 | 21 | / | -17 | /
COc1ccc(C(=O)NCc2nnc(SC)n2Cc2ccccc2)cc1 | 1 | -1 | -3 | / | 54* | 8
O=C(NCC(c1cccnc1)N1CCN(c2ccc(F)cc2)CC1)C1CCCCC1 (configuration not stated) | 70* | -2 | -4 | 0 | 69* | -13
CCN=C1NN=C(c2cc(C)n(Cc3ccco3)c2C)CS1 | 0 | -1 | -7 | / | 83* | 72*
Cc1ccc(Nc2nc(-c3c(C)nc4ncccn34)cs2)cc1 | 2 | -2 | 27 | 3 | 67* | 89*
Cc1c(Cl)cccc1Nc1n[nH]c(=S)s1 | -1 | 2 | 0 | / | 71* | -17
CCNC(=O)CN(c1ccc(Cl)cc1)S(=O)(=O)c1ccccc1 | 0 | -3 | -6 | -2 | -14 | /
O=C(Nc1ccc(Cl)c(Cl)c1)C1CC(=O)N(c2ccc(Br)cc2)C1 (configuration not stated) | 31* | -7 | -5 | 1 | -3 | /
COc1ccc(NC(=O)c2cc3c(-c4ccc(OC)c(OC)c4)nn(C)c3s2)cc1OC | 8 | 26* | -8 | 1 | -24 | /
COCC(=O)Nc1ccc2c(c1)OC[C@@H](C)N(C(=O)CC1CC1)C[C@H](C)[C@@H](OC)CN(C)C2=O | / | / | / | -3 | / | /
O=c1c2cc(Cl)ccc2nc(-c2ccccc2Cl)n1O | 12 | -3 | 1 | / | -21 | /
Cc1ccc(C(=O)C[n+]2ccccc2)cc1 | 0 | -3 | 6 | -1 | 64* | -7
CCN(CC)c1ccc2cc(-c3nc4ccccc4n3C)c(=O)oc2c1 | 0 | -2 | 0 | / | -17 | /
CO[C@H]1CN(C)C(=O)c2cc(NC(=O)c3nc4ccccc4s3)ccc2OC[C@@H](C)N(Cc2cncnc2)C[C@@H]1C | / | / | / | -1 | / | /
CCC(=O)N1[C@@H]2c3ccc(-c4ccccc4)c(=O)n3C[C@H]1[C@H](CO)[C@H]2C(=O)N1CCCCC1 | / | / | / | 0 | / | /
S=C(Nc1ccccc1)Nc1ccc(OCc2ccc(Cl)cc2Cl)cc1 | 0 | -2 | 7 | -2 | 89* | 87*
Cc1cc(N)nc(=O)n1C1CC(O)C(CO)O1 (configuration not stated) | 0 | -1 | 2 | / | 59* | -7
SMILES | PfHsp40 yeast | FadD28 binding | Yp Topo-I inh | BioA inh | PrP UTR inh | PrP 5UTR single
CC(C)(C)c1nnc(N/N=C/c2ccccc2)n(N)c1=O | -1 | -1 | 8 | 0 | -71 | /
CN(C)CCNc1ccc2ncn3c4ccc(O)cc4c(=O)c1c23 | 0 | -4 | -42 | / | 93* | 60*
CCCC(=O)Nc1ccc2c(c1)C(=O)N(C)C[C@H](OC)[C@H](C)CN(Cc1ccccn1)[C@@H](C)CO2 | / | / | / | 0 | / | /
Cc1cc(-c2ccccc2)nc2oc(C(=O)NN)c(N)c12 | 0 | -2 | -3 | 0 | 72* | 1
COC(=O)c1ccc(COc2ccccc2/C=N/Nc2cccc(C(=O)O)c2)cc1 | 0 | 1 | 21 | / | 77* | -34
NC(=S)N=Nc1c(O)[nH]c2ccc(F)cc12 | 1 | 1 | -10 | / | 5 | /
CC1CC(C)(O)CC(C(O)CC2CC(=O)NC(=O)C2)C1=O (configuration not stated) | 20 | 0 | 7 | / | 64* | 61*
CC(=NNC(=S)Nc1cccc(C)c1)c1ccccn1 | 116* | -2 | -7 | / | 52 | /
Cc1ccc(C(O)(C(=O)NNc2ccc3ccccc3n2)c2ccc(C)cc2)cc1 | 75*! | -3 | -9 | -1 | -23 | /
Cc1nn(-c2ccccc2)c2c1CC(=O)Nc1ccccc1-2 | 0 | -2 | 0 | / | 64* | 80*
O=c1[nH]cnc2c1ncn2[C@@H]1O[C@H](CO)[C@@H](O)[C@H]1O | -1 | 1 | -6 | 1 | 79* | -7
CC(C)C#Cc1cnc2c(c1)C(=O)N([C@@H](C)CO)C[C@H](C)[C@H](CN(C)C(=O)Nc1ccccc1)O2 | / | / | / | 2 | / | /
CN(C)/C=C/C(=O)c1ccc([N+](=O)[O-])c(CS(=O)(=O)c2ccc(Cl)cc2)c1 | -2 | 18* | 0 | 1 | -20 | /
Cc1cnc(NC(=O)c2ccc3c(c2)OCCO3)s1 | 0 | 1 | 1 | 0 | 81* | 73*
COc1ccc(C2NC3=C(CCC3)C3(C#N)C(OC)(OC)N=C(N)C23C#N)cc1 (configuration not stated) | -1 | 2 | -8 | 2 | 53* | ?
Cc1cc(C)c2c(N)c(C(=O)c3ccccc3)oc2n1 | 3 | 0 | -4 | 2 | -19 | /
COc1ccc(C(=O)c2cc([N+](=O)[O-])ccc2N2CCOCC2)cc1 | 0 | -4 | -6 | / | 83* | 80*
Cc1ccccc1-c1nc(-c2ccccn2)no1 | -4 | -1 | 17 | / | 70* | ?
COC(=O)CS(=O)(=O)c1nnc([C@H](Cc2ccccc2)NC(=O)OC(C)(C)C)o1 | 0 | 1 | 5 | / | 16 | /
NC(=O)c1cc2c3ccccc3ccn2c1-c1ccccc1 | 0 | -3 | 2 | -1 | 72* | 90*
Cc1cc(O)c2c(c1)C(=O)c1cc(O)cc(O)c1C2=O | 0 | 2 | -17 | 6 | 38 | /
